mHTT CaM bind: mHTT-calmodulin interaction abrogation | AlphaScreen His-mHTT/GST-CaM binding, luminescence | P42858 | 3.6% of 190,000 active | inhibition, % at 15 µM
Pf apPOL block: Pf-apPOL DNA polymerase inhibition. Recombinant Pf-apPOL, molecular beacon fluorescence, 1.5 h. inhibition, % at 10 µM. 0.25% of 210,000 active. AID 1794808
Numbers stand for hits; n = inactive; x = no result given. The entries come from a sample that favours hits as a whole. Rule as the data show it: active = inhibition above about 50%; inactive = the rest.

SMILES	mHTT CaM bind	Pf apPOL block
O=C(NCCCN1CCCCC1)c1cc2n(n1)CCCN(Cc1ccccc1)C2=O	n	n
N#Cc1cccc(-c2cn3c(n2)N(C(=O)COc2ccccc2)CCC3)c1	55	n
CCOC(=O)c1cccc(NC(=O)N2CC(CC)Oc3ccccc32)c1 (centres undefined)	n	n
COc1nn(C)cc1C(=O)Nc1nnc(-c2cc(C)nn2C)o1	n	n
O=C(CCn1c(=O)[nH]c2ccsc2c1=O)Nc1ccc(F)cc1	n	n
O=C1OC(c2ccccc2Br)=N/C1=C\C=C\c1ccccc1	n	n
O=C(Nc1ccccc1)c1cccc(I)c1	n	n
O=C1Nc2ccc(Br)cc2/C1=C/c1cccs1	58	n
O=C(Cc1c(O)c2ccccc2oc1=O)c1ccccc1O	x	n
COc1ccc(C)cc1NC(=O)C1CC(=O)N(CCc2c[nH]c3ccc(F)cc23)C1 (centres undefined)	n	n
Cc1ccc(-n2cc(-c3ccccc3)c3c(NCC4CCCO4)ncnc32)cc1 (centres undefined)	56	n
COc1ccccc1C(=O)N1CCCC(c2ccnc(-c3cccc(F)c3)n2)C1 (centres undefined)	51	n
CN1C(=O)C(C)(C(=O)Nc2ccc(F)cc2)Oc2cccnc21 (centres undefined)	n	n
Cc1cc(OCC(=O)N2CCCC2)nc(-c2ccc(Cl)cc2)n1	n	n
COc1ccc(C2C(C(=O)Nc3cc(C)ccc3OC)CCC(=O)N2c2ccc(OC)cc2)cc1 (centres undefined)	56	n
CCOc1ccc(NC(=O)N2CCC(c3cc4n(n3)CCCN(CC)C4=O)CC2)cc1	n	n
O=C(NCc1cccnc1)c1cccc(CN2C(=O)C3CCCN3C(=O)c3ccccc32)c1 (centres undefined)	n	n
CC(C)n1c(=O)c(NCc2ccc(F)c(Cl)c2)nc2ccncc21	86.6	n
CCC(=O)N1CCN(c2cc(Oc3cc(C)ccc3F)ncn2)CC1	n	n
Nc1ccc(Cl)cc1C(O)c1ccccc1 (centres undefined)	n	n
Cc1cc(C)n(-c2nc3c(c(=O)[nH]c(=O)n3C)n2CC(O)COc2ccccc2Cl)n1 (centres undefined)	100	n
CC(C)NCc1nc2sc3c(c2c(=O)[nH]1)CCCC3	n	n
O=c1cc(CO)oc(C(Nc2ncccn2)c2ccc(F)cc2)c1O (centres undefined)	n	n
Cc1sc2ncnc(Nc3ccc(N4CCCCC4)cc3)c2c1C	n	n
CN(C)c1ccc(NC(=O)c2ccncc2)cc1	70	n
SMILES	mHTT CaM bind	Pf apPOL block
CC1=C/C(=C/c2ccc(-c3ccc(C)cc3)o2)C(=O)O1	85.0	n
O=C(c1cnn(-c2ccccc2)n1)N1CCN(C(=O)C2CC2c2ccc(F)cc2)CC1 (centres undefined)	n	n
c1ccc(-c2noc(-c3cc(N4CCOCC4)nc4ccccc34)n2)cc1	n	n
CC(=O)NC(=O)c1cc2cc(Cl)ccc2oc1=Nc1ccccc1C	n	n
COc1ccc(N2C(=O)C3CCCN3C2c2ccc(Cl)cc2)cc1Cl (centres undefined)	n	n
CS(=O)(=O)Nc1cccc2cccnc12	n	n
O=C(Cc1ccc(F)cc1)Nc1nc(-c2ccccn2)cs1	85.1	n
C=CCNC(=O)c1n[nH]c2c1CN(C(=O)Cc1ccc(C)cc1)CC2	n	n
CC1CCc2nn(CC(=O)NCCCN(Cc3ccccc3)C(C)C)cc2C1 (centres undefined)	n	n
Oc1ccc(C2=Nn3c(nnc3-c3cccc(F)c3)SC2)cc1O	n	n
COc1cc2c(cc1OC)C(C(=O)NCCCOC(C)C)C(c1cccs1)N(C)C2=O (centres undefined)	n	n
CCOCCCNC(=O)CN1C(=O)/C(=C/c2ccc(C(F)(F)F)cc2)Sc2ccccc21	n	n
CC(CCc1ccccc1)NS(=O)(=O)c1ccccc1[N+](=O)[O-] (centres undefined)	n	n
COc1ccc(O)c(/C=C2\C(=O)Nc3ccc(Br)cc32)c1	91	n
Cc1ccc(-n2cnc3cc(C(=O)NC4CCCC4)ccc32)c(C)c1	n	n
CCC(=O)NC(c1ccc(OC)c(OC)c1)c1cc(Cl)c2cccnc2c1O (centres undefined)	100	n
Cc1noc(-c2nn(C)c3c2CN(C(=O)Cc2ccccc2C)CC3)n1	n	n
O=C(Nc1nccn(-c2ccc(F)cc2)c1=O)c1cccc(F)c1	n	n
Cc1ccc(NC(=O)c2ccc(Cl)c(N)c2)cc1	n	n
COc1ccc(C(=O)N2CCC(n3c(-c4ccco4)nc4cccnc43)C2)cc1OC (centres undefined)	n	n
O=C(N(CCc1ccccc1)Cc1ccccn1)C12CC3CC(CC(C3)C1)C2	n	n
Cc1ccc(C)c(Cc2c(C)nc3c(C(=O)NC4CC4)cnn3c2C)c1	53.0	n
COCCN=C1Nc2ccccc2NC12CCCN(C(=O)c1ccc(C)nc1)C2 (centres undefined)	n	n
CN(C)c1ccc(C(=O)NNC(=O)C=Cc2ccc3c(c2)OCO3)cc1	x	n
Cc1nc2nc(SCC(=O)N3CCC(C)CC3)nn2c(C)c1Cc1ccc(Cl)cc1	52	n
SMILES	mHTT CaM bind	Pf apPOL block
COCOCCn1cc(CN2CCS(=O)(=O)N(Cc3ccc(-c4ccc(Cl)cc4)cc3)C(C(C)C)C2=O)nn1 (centres undefined)	n	n
O=C(NC1CC1)C1CCN(C(=O)Nc2cccs2)CC1	n	n
CC(=O)Nc1ccc(C(=O)Nc2c(C)cc(C)cc2C)cc1	n	n
Cc1ccc(C2CCCN2C(=O)Cc2ccc(Cl)cc2)cc1 (centres undefined)	58	n
Cc1ccnc2c1ccc1cccnc12	100	x
CC(C)C(=O)Nc1ccc(C2(C(=O)N3CCN(c4ccccn4)CC3)CCCCC2)cc1	n	n
COc1ccc(C)cc1NCc1ccccc1C	81.0	n
COc1ccc(C(=O)/C=C(\N)C(Cl)(Cl)Cl)c(O)c1	n	n
Cc1nc(S(=O)(=O)NCc2ccccc2)c(C#N)c(C)c1Cl	n	n
Cc1c(Cl)cccc1NC(=O)c1ccccc1N(Cc1ccccc1)S(C)(=O)=O	n	n
COc1ccc(NC(=O)N2CCC3(CC2)Nc2cc(F)ccc2-n2cccc23)cc1	66.5	n
CCCC(=O)N1CCCC2(CC(c3ccc(OC)cc3)=CO2)C1 (centres undefined)	n	n
CC(C)CC1C(=O)N(Cc2cn(CCC3OCCCO3)nn2)CCS(=O)(=O)N1Cc1ccc(-c2ccc(Cl)nc2)cc1 (centres undefined)	n	n
O=C(CN1C(=O)C(c2ccc(F)cc2)=NC12CCCCC2)Nc1ccc(F)c(Cl)c1	95.1	n
CC(C)C(=O)N(C)CC(=O)N1N=C(c2ccc(F)cc2)CC1c1ccccc1 (centres undefined)	n	n
c1ccc(-c2ccc(-c3ccccn3)nn2)nc1	100.1	x
CCN(CCCNC(=O)c1cn(C)c(=O)c2c1c1ccccc1n2C)c1cccc(C)c1	n	n
Cc1cccc2c1N(CC(=O)NCc1ccc(F)cc1F)C(=O)C1CCCN1C2=O (centres undefined)	n	n
COc1cccc(C2=N/C(=C/c3cc(OC)ccc3OC)C(=O)O2)c1	n	n
CCOc1ccc(NC(=O)/C(C#N)=C/c2cc(C)n(-c3cccnc3)c2C)cc1	n	n
COCCNC(=O)c1cccc(-c2nc(-c3ccc(F)cc3)no2)c1	n	n
COC(=O)c1cnc2nc(C)ccc2c1Nc1cc(Cl)ccc1C	65	n
CC(C)CC1C(=O)N(Cc2cn(CCC3OCCO3)nn2)CCS(=O)(=O)N1Cc1ccc(-c2cccc(N(C)C)c2)cc1 (centres undefined)	72	n
COc1cc(NC(=O)N2CC3CCCN3c3ccccc32)cc(OC)c1OC (centres undefined)	62.5	n
